According to ChEMBL document CHEMBL3988442, “University of Dundee, Small-Polar-MMV Screening Library” (2021):

Experiments:
[1] = target: T1, Aspartate--tRNA(Asp/Asn) ligase (Mycobacterium tuberculosis (strain ATCC 25618 / H37Rv)) (UniProt P9WFW3); test: Assay for Asp RNA synthetase-1 from Mycobacterium tuberculosis; format: functional; design: scale not given: direction of the effect not stated beside the values; conditions: 30 µM; also: in the data most compounds retested in dose-response had high values
T1 sequence (whole entry): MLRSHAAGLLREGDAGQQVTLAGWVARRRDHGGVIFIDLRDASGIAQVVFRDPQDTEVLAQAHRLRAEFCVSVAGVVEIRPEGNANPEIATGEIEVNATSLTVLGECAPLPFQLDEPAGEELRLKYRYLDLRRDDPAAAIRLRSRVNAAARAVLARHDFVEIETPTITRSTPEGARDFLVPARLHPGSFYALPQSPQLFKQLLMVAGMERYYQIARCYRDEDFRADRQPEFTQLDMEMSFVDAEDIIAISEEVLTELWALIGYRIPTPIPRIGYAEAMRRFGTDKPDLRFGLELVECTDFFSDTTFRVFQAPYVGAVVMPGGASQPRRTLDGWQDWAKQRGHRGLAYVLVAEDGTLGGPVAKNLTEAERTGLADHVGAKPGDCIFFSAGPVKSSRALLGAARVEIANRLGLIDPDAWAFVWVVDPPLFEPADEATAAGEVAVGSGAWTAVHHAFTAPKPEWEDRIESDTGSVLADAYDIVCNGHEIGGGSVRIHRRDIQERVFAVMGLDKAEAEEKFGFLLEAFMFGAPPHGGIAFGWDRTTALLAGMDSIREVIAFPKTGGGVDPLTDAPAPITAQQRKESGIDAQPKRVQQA

[2] = target: Shiga toxin 2 (Escherichia coli O157:H7) (UniProt P09385+P09386); test: E. coli 0.157:H7 Shiga Toxin SOP - stx2 screening assay; format: functional; design: scale not given: direction of the effect not stated beside the values; conditions: 30 µM

| SMILES | Percent Effect [1] | Percent Effect [2] |
| --- | --- | --- |
| CC(O)CN1CCN(C(=O)c2ccc3c(c2)COC3)CC1 (stereo unspecified) | -4.85% | -19.4% |
| c1cnnc(N2CCCC2CNCc2cnc(N3CCCC3)nc2)c1 (stereo unspecified) | 0.626% | -6.77% |
| CCCc1nc(C)cc(N2CCC3(CCC(=O)N(CC4CC4)C3)CC2)n1 | 3.82% | -18.5% |
| CCN(CC)C(=O)Nc1cc2c(cc1SC)OCCO2 | -1.51% | 12% |
| O=C(NCCCn1cncn1)NCC(c1ccccc1)N1CCCC1 (stereo unspecified) | 0.0576% | -13% |
| O=C(Cc1c[nH]c2ccccc12)N1CCC(Nc2cccnn2)CC1 | 1.83% | -4.79% |
| O=S(=O)(NCC1CCN(c2cnccn2)CC1)c1c(F)cccc1F | -2.55% | 4.65% |
| CN1CCC(c2ncc3c(n2)CCN(C(=O)CC2C=CCC2)C3)CC1 (stereo unspecified) | 0.956% | -1.54% |
| COCc1nc(C(=O)NS(=O)(=O)c2ccc(C)cc2C)cs1 | 0.811% | -0.5% |
| Cc1cc(C)n(CC(=O)N2CCC(NS(C)(=O)=O)CC2)n1 | -2.75% | 32.8% |
| Cc1cccc(CCC(=O)N2CCOCC2c2c(C)n[nH]c2C)c1 (stereo unspecified) | 3.91% | -16.7% |
| CCN1CC2(CCC1=O)CCN(C(=O)c1ccc(Cl)cc1O)CC2 | -1.67% | -16.7% |
| Cc1ccc(-c2cc(CN3CCOC(Cn4cncn4)C3)on2)cc1 (stereo unspecified) | 1.83% | -14% |
| Cc1csc([C@@H]2C[C@@H]3CCN(C(=O)c4ccnnc4)C[C@H]3O2)n1 | -2.11% | -6.67% |
| CCCn1[nH]cc/c1=N\C(=O)CN1CCc2cnc(CC)nc2C1 | 5.8% | -6.51% |
| O=C(CN1CCCC(Cn2cncn2)C1)NCc1ccco1 (stereo unspecified) | -4.69% | 14.2% |
| COc1ccccc1OCC(=O)NS(=O)(=O)c1ccc(C)s1 | -0.394% | 3.1% |
| O=C(c1ccc[nH]1)N1CCC(c2nccn2Cc2ccncc2)CC1 | 5.61% | -10.8% |
| COc1ccc(Nc2nc3c(C)nn(C)c3c(=O)n2C)c(OC)c1 | 6.63% | -34.2% |
| Cc1cc(CN(C)C(=O)NC(C)c2nncn2C)no1 (stereo unspecified) | -3.43% | 6.65% |
| Cc1nccn1CC1CCCN1S(=O)(=O)Cc1ccccc1 (stereo unspecified) | -1.4% | 4.42% |
| CCCS(=O)(=O)N1CCO[C@H]2[C@H](OCc3ccccn3)CC[C@@H]21 | 3.5% | -8.66% |
| CC(=O)NCC1CCN(CC2CCOc3ccccc3C2)CC1 (stereo unspecified) | 1.5% | 1.04% |
| CN(c1cccnn1)C1CCN(C(=O)c2ccc3c(c2)COC3)CC1 | -2.64% | 13.1% |
| O=C(NC1(c2cccc(F)c2)CCOCC1)c1ccccn1 | -1.19% | -49.2% |
| CC(=O)c1c(F)cccc1N1CCC(CS(N)(=O)=O)CC1 | -3.49% | -2.68% |
| COc1cccc(CN2CCCC2c2c(C)nn(C)c2C)c1 (stereo unspecified) | 2.17% | -4.12% |
| CS(=O)(=O)CCC(=O)NC1(c2cccc(Br)c2)CC1 | 5.45% | 3.23% |
